Data from PubChem BioAssay AID1159580 (chemical genetic matrix, 2015).
“And” between values parts separate entries of the source, which are not always exact repeats. Equal entries are not always repeated. The campaign covered roughly 5,500 compounds. About 2,000 (36%) were called active. Roughly 18% stayed inconclusive and do not appear here. Cut-off read from the data, not from the text of the source: active = normalized growth mostly below about 0.91 (no sharp cut-off); inconclusive = no clear call, values can overlap the other calls; inactive = mostly above about 0.92. The list shows a part of the results.

Assay: chemical genetic growth profiling, strain panel (AID 1159580);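 note: tested at 20 µM; growth read once vehicle control cultures reached saturation at 30 °C; 1 = growth at the plate median or of vehicle wells; lower values mean less growth of the strain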
Conditions: S. cerevisiae deletion strains, growth OD

Measured: normalized growth

Cn1nnnc1SCC1=C(C(=O)O)N2C(=O)C(NC(=O)C(OC=O)c3ccccc3)C2SC1 (stereo unspecified)
inactive: locus YAL021C, strain ccr4, active compounds read low 1.02 | locus YAL026C, strain drs2, active compounds read low 0.999 | locus YAL030W, strain snc1, active compounds read low 1 | locus YBL061C, strain skt5, active compounds read low 1.01 | locus YBR009C, strain hhf1, active compounds read low 1.04 | locus YBR021W, strain FUR4, active compounds read low 0.986 | locus YBR023C, strain chs3, active compounds read low 0.998 | locus YBR171W, strain sec66, active compounds read low 0.984 | locus YBR229C, strain ROT2, active compounds read low 1 | locus YBR231C, strain swc5, active compounds read low 1.01 | locus YBR279W, strain paf1, active compounds read low 0.999 | locus YCL011C, strain gbp2, active compounds read low 1 | locus YCL016C, strain dcc1, active compounds read low 1 | locus YCL029C, strain bik1, active compounds read low 1.03 | locus YCL061C, strain MRC1, active compounds read low 0.991 | locus YCL069W, strain vba3, active compounds read low 0.992 | locus YCR088W, strain abp1, active compounds read low 0.998 | locus YDL005C, strain med2, active compounds read low 0.991 | locus YDL035C, strain GPR1, active compounds read low 1.01 | locus YDL040C, strain nat1, active compounds read low 1 | locus YDL074C, strain BRE1, active compounds read low 1.02 | locus YDL101C, strain DUN1, active compounds read low 1.01 | locus YDL134C, strain PPH21, active compounds read low 1.01 | locus YDL185W, strain tfp1, active compounds read low 1.01 | locus YDL192W, strain arf1, active compounds read low 1.02 | locus YDR001C, strain nth1, active compounds read low 0.991 | locus YDR069C, strain doa4, active compounds read low 1 | locus YDR101C, strain arx1, active compounds read low 1.03 | locus YDR137W, strain rgp1, active compounds read low 1.02 | locus YDR150W, strain NUM1, active compounds read low 1 | locus YDR159W, strain sac3, active compounds read low 0.979 | locus YDR162C, strain NBP2, active compounds read low 1.01 | locus YDR195W, strain ref2 0.949 | locus YDR297W, strain sur2, active compounds read low 0.992 | locus YDR318W, strain mcm21, active compounds read low 1.02 | locus YDR334W, strain swr1, active compounds read low 0.995 | locus YDR335W, strain msn5, active compounds read low 1 | locus YDR388W, active compounds read low 1.02 | locus YDR392W, strain spt3, active compounds read low 0.995 | locus YDR502C, strain sam2, active compounds read low 1.02 | locus YEL003W, strain gim4, active compounds read low 1 | locus YEL037C, strain rad23, active compounds read low 0.994 | locus YEL061C, strain CIN8 (second series), active compounds read low 0.991 | locus YEL061C, strain CIN8, active compounds read low 1 | locus YER015W, strain faa2, active compounds read low 1 | locus YER016W, strain bim1, active compounds read low 0.997 | locus YER110C, active compounds read low 1.03 | locus YER111C, strain swi4, active compounds read low 0.998 | locus YER155C, strain BEM2 (second series), active compounds read low 0.977 | locus YER155C, strain BEM2, active compounds read low 0.99 | locus YER167W, strain BCK2, active compounds read low 1 | locus YFR010W, strain ubp6, active compounds read low 0.995 | locus YGL078C, strain dbp3, active compounds read low 1.03 | locus YGL086W, strain mad1, active compounds read low 1.01 | locus YGL167C, strain pmr1, active compounds read low 1 | locus YGL173C, strain kem1, active compounds read low 0.997 | locus YGL227W, strain vid30, active compounds read low 0.993 | locus YGL240W, strain doc1, active compounds read low 0.978 | locus YGL248W, strain PDE1, active compounds read low 1.01 | locus YGL253W, strain hxk2, active compounds read low 1.01 | locus YGR078C, strain PAC10, active compounds read low 0.994 | locus YGR135W, strain pre9, active compounds read low 1.02 | locus YGR229C, strain SMI1, active compounds read low 1.01 | locus YGR252W, strain gcn5, active compounds read low 1.03 | locus YHR013C, strain ard1, active compounds read low 1 | locus YHR027C, strain rpn1, active compounds read low 0.995 | locus YHR030C, strain SLT2, active compounds read low 0.999 and 1.01 | locus YHR079C, strain IRE1 (second series), active compounds read low 1.02 | locus YHR079C, strain IRE1, active compounds read low 0.985 | locus YHR094C, strain hxt1, active compounds read low 1.03 | locus YHR129C, strain ARP1, active compounds read low 0.998 | locus YHR142W, strain chs7, active compounds read low 1.02 | locus YHR200W, strain rpn10, active compounds read low 1.02 | locus YIL066C, strain RNR3, active compounds read low 1 | locus YIL073C, strain SPO22, active compounds read low 1.07 | locus YIL125W, strain kgd1, active compounds read low 1.01 | locus YIR030C, strain dcg1, active compounds read low 1.03 | locus YJL092W, strain hpr5, active compounds read low 0.993 | locus YJL095W, strain BCK1 (second series), active compounds read low 1.01 | locus YJL095W, strain BCK1, active compounds read low 1 and 0.969 | locus YJL115W, strain asf1, active compounds read low 0.985 | locus YJL129C, strain trk1, active compounds read low 1 | locus YJL134W, strain LCB3, active compounds read low 1 | locus YJL154C, strain vps35, active compounds read low 1 | locus YJL164C, strain tpk1, active compounds read low 1.01 | locus YJL166W, strain qcr8, active compounds read low 1.01 | locus YJL168C, strain set2, active compounds read low 1.01 | locus YJL187C, strain SWE1 (second series), active compounds read low 1 | locus YJL187C, strain SWE1, active compounds read low 0.986 | locus YJR043C, strain POL32, active compounds read low 1.01 | locus YJR066W, strain TOR1, active compounds read low 0.954
